Most compounds without a hit are left out; they make up all but 1.6% or so of the library.
Efflux pump mplx – antifungal efflux pump inhibition, Nile Red retention; S. cerevisiae Candida pump triplex; inhibition, % at 10 µM; 330,000 compounds, 0.44% hits;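 active means plate passing quality check with inhibition over a set limit, or well fluorescence over plate mean plus 4 SD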;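 further: Nile Red retained in pooled yeast measured as flow cytometry median fluorescence; higher means more Nile Red kept so more efflux inhibition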
Yeast superoxide – lowers age-related superoxide in aged yeast cells. S. cerevisiae aged cells, superoxide DHE fluorescence; stronger effect = lower value. superoxide response (% of plate mean), % at 10 µM. 330,000 compounds, 0.18% hits;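 active means superoxide response under a set limit, about three screen SD below normal, cut at about 65% in these data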;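 further: yeast aged for seven days with compound at 30 °C before DHE staining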
GRK2 inh – inhibitors of human GRK2 displacing RNA aptamer; inhibition of aptamer binding, % at 10 µM; 330,000 compounds, 0.59% hits; P25098; bead flow cytometry, FAM-aptamer displacement from GRK2;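 active means inhibition of aptamer binding above 40%, roughly 3 SD of noise, on plates passing a quality check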;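 further: median bead fluorescence of bound FAM aptamer so fluorescent compounds give negative values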
Target sequence (P25098 whole entry, looked up): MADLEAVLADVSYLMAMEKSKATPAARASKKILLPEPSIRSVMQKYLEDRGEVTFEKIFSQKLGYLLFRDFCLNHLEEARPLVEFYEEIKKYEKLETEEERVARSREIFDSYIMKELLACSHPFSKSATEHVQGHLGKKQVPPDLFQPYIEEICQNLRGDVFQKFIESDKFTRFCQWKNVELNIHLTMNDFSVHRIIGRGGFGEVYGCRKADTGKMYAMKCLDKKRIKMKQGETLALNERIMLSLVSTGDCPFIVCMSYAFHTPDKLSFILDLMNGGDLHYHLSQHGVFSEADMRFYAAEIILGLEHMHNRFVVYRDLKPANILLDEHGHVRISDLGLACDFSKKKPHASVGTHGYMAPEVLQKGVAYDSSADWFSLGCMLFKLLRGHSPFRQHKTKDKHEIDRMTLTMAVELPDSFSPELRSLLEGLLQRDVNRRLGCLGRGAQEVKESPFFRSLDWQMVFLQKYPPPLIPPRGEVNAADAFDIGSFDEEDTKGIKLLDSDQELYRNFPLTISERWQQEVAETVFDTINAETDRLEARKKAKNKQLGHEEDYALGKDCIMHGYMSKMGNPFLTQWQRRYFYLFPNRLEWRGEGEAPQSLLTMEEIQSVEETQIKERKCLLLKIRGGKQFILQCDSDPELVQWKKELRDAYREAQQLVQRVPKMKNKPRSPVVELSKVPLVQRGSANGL
ATG4B inhibitor – inhibitors of human ATG4B cysteine protease | inhibition, % at 8.33 µM | AID 504462 | ATG4B cleavage of LC3-PLA2, NBD-HPC fluorescence, 1 h | 340,000 compounds, 0.51% hits | Q9Y4P1; in the data active means inhibition above about 40%
GRK2 CP1 – confirmation of human GRK2 inhibitors displacing RNA aptamer; aptamer displacement, % at 10 µM; AID 504451; 2,000 compounds, 4% hits; shares compounds with GRK2 inh; bead-bound GRK2, FAM-aptamer displacement, flow cytometry;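 active means aptamer displacement above 40%, near three times the noise of non-fluorescent compounds, on plates passing quality checks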;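 further: negative values mostly reflect intrinsic compound fluorescence rather than true enhancement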
FAM quench CP1 – counter-screen for GRK2 aptamer inhibitors: fluorescent aptamer quenchers. shares compounds with GRK2 inh. Carboxyfluorescein RNA aptamer on beads, flow cytometry quenching; stronger effect = lower value. fluorescence response (% of DMSO), % at 10 µM. 2,000 tested, under 10 active;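 active means compounds that quench the bead-bound fluorescent RNA probe, cutting fluorescence to under half of the solvent control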;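 further: counterscreen run without GRK2 so only probe quenching by compound is measured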
Numbers stand for hits; i = inactive; nt = no result given.

SMILES	Efflux pump mplx	Yeast superoxide	GRK2 inh	ATG4B inhibitor	GRK2 CP1	FAM quench CP1
CCCN(CC(=O)Nc1cc(C)on1)CC(=O)Nc1ccccc1C	i	i	i	i	nt	nt
COc1ccc(-c2sc(Nc3ccccc3)n[n+]2-c2ccc(F)cc2)c(C)c1C	i	i	i	i	nt	nt
S=C(Nc1ccccc1)N1CCOCCOCCN(C(=S)Nc2ccccc2)CCOCCOCC1	i	i	i	i	nt	nt
Cc1oc(-c2ccccc2F)nc1CN1CCC(C(=O)NC2CCCc3ccccc32)CC1 (configuration not stated)	i	i	i	i	i	i
N=C1/C(=C\c2ccc(Br)o2)C(=O)N=C2SC(CC(=O)N3CCCCC3)=NN12	i	i	i	i	nt	nt
CCC(=O)NCCc1nc2cc(NC(=O)Nc3ccccc3)ccc2n1C	i	i	i	i	i	i
O=C(c1ccc(-c2ccccc2)c(F)c1)C1CCCN(CCCn2cccn2)C1 (configuration not stated)	i	i	i	i	i	i
COc1ccc(C2CC(C(F)(F)F)n3nc(C(=O)Nc4c(C)n(C)n(-c5ccccc5)c4=O)c(Cl)c3N2)cc1 (configuration not stated)	i	i	i	nt	i	i
COc1ccc(-c2cc(C(=O)Nc3cccc(C(C)=O)c3)no2)cc1	i	i	i	i	i	i
N=c1c(C(=O)NCCc2ccccc2)cc2c(=O)n3ccccc3nc2n1Cc1ccco1	i	i	i	i	nt	nt
Cc1ccc(-c2noc(CSc3nnc(-c4ccncc4)n3-c3ccc(C)cc3)n2)cc1	i	i	99.0	i	i	i
O=C(O)CCn1cc(-c2ccc(F)cc2)nc1-c1ccncc1	i	i	i	i	i	i
Cn1c(=O)c2c(ncn2CC(=O)N2CCc3ccccc3C2)n(C)c1=O	i	i	58.0	i	i	i
Cc1sc2nc(SCC(=O)Nc3ccc(Cl)c(C(=O)O)c3)[nH]c(=O)c2c1C	nt	nt	nt	i	nt	nt
Cc1cc(NC(=O)CCCn2nc(C)c([N+](=O)[O-])c2C)no1	i	i	51.0	i	i	i
O=C(Nc1ccccc1O)/C(=C\c1ccccc1)NC(=O)c1ccccc1	i	i	i	i	nt	nt
COC(=O)c1cc(Br)c(=O)n(CCN2CCOCC2)c1	i	i	i	i	nt	nt
c1ccc(-c2nnc(C(c3ccccc3)c3ccccc3)o2)cc1	i	i	i	i	nt	nt
CC[n+]1ccccc1/C=C/c1ccc(N(C)C)cc1	nt	nt	nt	i	nt	nt
COc1ccc(CNC(=O)C2CCCN(S(=O)(=O)c3c(C)noc3/C=C/N(C)C)C2)cc1 (configuration not stated)	i	i	i	i	i	i
O=C(CN1CCCc2ccccc21)Nc1cccc(S(=O)(=O)N2CCOCC2)c1	nt	nt	nt	i	nt	nt
C/C(=N\NC(=O)c1ccncc1)c1ccc(N2CCOCC2)cc1	i	i	i	i	nt	nt
CCCCCOc1ccc(CSc2n[nH]c(C)n2)cc1	i	i	i	i	nt	nt
CC(C)NC(=O)NC(=O)CSc1nnc(COc2ccccc2Cl)o1	i	i	71.0	i	i	i
COc1ccc(C)cc1S(=O)(=O)NNc1nc(C)cc(C)n1	i	i	i	i	nt	nt
SMILES	Efflux pump mplx	Yeast superoxide	GRK2 inh	ATG4B inhibitor	GRK2 CP1	FAM quench CP1
C[C@H](NC(=O)C1CCN(S(=O)(=O)c2ccccc2)CC1)C(=O)NCc1ccc(Cl)cc1Cl	i	i	i	i	nt	nt
Cc1cccc2cc(-c3ccccc3)c(-c3ccccc3)c[n+]12	i	i	44	i	i	i
COC(c1ccccc1)c1nnc(CCC(=O)N(C)Cc2cccc(-n3cccn3)c2)o1 (configuration not stated)	i	i	i	i	nt	nt
COc1ccccc1N1CCN(C2CCCN(C(=O)c3ccsc3)C2)CC1 (configuration not stated)	i	i	i	i	nt	nt
O=[N+]([O-])c1ccc(CSC2=NCCS2)cc1	i	i	i	i	nt	nt
CCOC(=O)Cc1cc(=O)n2[nH]c(C)c(-c3ccc(Cl)cc3)c2n1	i	i	i	i	nt	nt
Cc1ccc(C)c(S(=O)(=O)NCCCc2ccccc2)c1	i	i	81	i	i	i
COc1ccc(Cl)cc1Nc1nc(C)nc2c1oc1ccccc12	i	i	i	i	nt	nt
CCn1cnc2cc(NCc3ccc(C)cc3)ccc21	i	i	i	i	nt	nt
Clc1ccccc1CN1CCN(/N=C/C=C/c2ccco2)CC1	i	i	i	i	nt	nt
Cc1csc(CNc2ncnc3ccc(-c4ccoc4)cc23)c1	i	i	49.0	i	i	i
COc1cc([N+](=O)[O-])cc2sc(NC(C)=O)nc12	i	i	66.0	i	i	i
OC(c1cccc(OCc2ccccc2)c1)c1nnc(-c2ccccc2)o1 (configuration not stated)	i	i	i	i	i	i
O=C(CNC(=O)c1ccco1)Nc1ccc(Cl)cc1	i	i	i	i	nt	nt
O=c1nc(Nc2ccc(Br)cc2)sc2ccc([N+](=O)[O-])cc12	i	i	42.0	i	i	i
Cc1ccc(CNC(=O)CNC(=O)[C@@H]2Cc3ccccc3CN2C(=O)OC(C)(C)C)cc1	i	i	i	i	nt	nt
O=C(Cc1cccs1)Nc1nnc(SCc2cccc3ccccc23)s1	i	i	i	i	nt	nt
CCN(C(=O)C(C)N1C(=O)/C(=C/c2ccco2)SC1=S)C1CCS(=O)(=O)C1 (configuration not stated)	i	i	42.0	i	i	i
Cc1ccc(C)c(S(=O)(=O)NC2CCSC2=O)c1 (configuration not stated)	nt	nt	nt	i	nt	nt
Cc1cccc(NC(=O)CCc2ccccc2)c1C	i	i	85.0	i	i	i
C=CCOc1ccc(C2C(C(=O)c3ccco3)=C(O)C(=O)N2c2nnc(C)s2)cc1 (configuration not stated)	i	i	73.0	i	i	i
CCC(c1nnc(SC(C)C(=O)NC2CC2)n1-c1ccc(OC)cc1)N(C)C (configuration not stated)	i	i	i	i	nt	nt
Cc1noc(/C=C/N(C)C)c1S(=O)(=O)N1CCCC(C(=O)NCc2ccccc2Cl)C1 (configuration not stated)	i	i	i	i	i	i
CCn1cnc2cc(NCc3ccc(Br)cc3)ccc21	i	i	44	i	i	i
O=c1[nH]cnc2onc(-c3ccc(F)cc3)c12	i	i	i	i	i	i
Cc1cc(C)cc(NC(=O)COC(=O)c2ccc3c(c2)OCCO3)c1	i	i	100	i	i	i
CCc1c(C(=O)OCc2ccccc2)[nH]c(C)c1C	i	i	93	i	i	i

Bioassay records (PubChem BioAssay)
